FEN1 inhibitor = qHTS Assay for the Inhibitors of Human Flap endonuclease 1 (FEN1). Recombinant FEN1 flap cleavage, fluorescence, 15 min. actives 0.35% (n = 390,000). P39748. Potency, µM (series often up to 114 µM), actives largely listed as inhibitors; further: nearly all actives have a fitted effect of over 65% in size
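Quantitative HTS format: each compound was titrated, incubated with 10 nM nuclease for 15 min at room temperature, then challenged with flap substrate at 50 nM final. Signal change over 15 min gave concentration–effect curves.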
BLM inh = qHTS Assay for Inhibitors of Bloom's syndrome helicase (BLM); actives 0.2% (n = 350,000); Potency, µM (highest dose often 56.1 µM), actives largely listed as inhibitors; recombinant BLM DNA unwinding, fluorescence dequenching; AID 2528, 2010; RecQ-like DNA helicase BLM (Homo sapiens), P54132; further: nearly all actives have a fitted effect of over 35% in size
TDP1 inh = qHTS Assay for Inhibitors of Tyrosyl-DNA Phosphodiesterase (TDP1); Tyrosyl-DNA phosphodiesterase 1 (Homo sapiens), Q9NUW8; recombinant TDP1, AlphaScreen DNA substrate cleavage; Potency, µM (titrated, usually from 130 µM), most hits filed as inhibitors; actives 0.28% (n = 350,000); AID 485290, 2010; further: nearly all actives have a fitted effect of over 40% in size
Target sequence (Q9NUW8 whole entry, looked up): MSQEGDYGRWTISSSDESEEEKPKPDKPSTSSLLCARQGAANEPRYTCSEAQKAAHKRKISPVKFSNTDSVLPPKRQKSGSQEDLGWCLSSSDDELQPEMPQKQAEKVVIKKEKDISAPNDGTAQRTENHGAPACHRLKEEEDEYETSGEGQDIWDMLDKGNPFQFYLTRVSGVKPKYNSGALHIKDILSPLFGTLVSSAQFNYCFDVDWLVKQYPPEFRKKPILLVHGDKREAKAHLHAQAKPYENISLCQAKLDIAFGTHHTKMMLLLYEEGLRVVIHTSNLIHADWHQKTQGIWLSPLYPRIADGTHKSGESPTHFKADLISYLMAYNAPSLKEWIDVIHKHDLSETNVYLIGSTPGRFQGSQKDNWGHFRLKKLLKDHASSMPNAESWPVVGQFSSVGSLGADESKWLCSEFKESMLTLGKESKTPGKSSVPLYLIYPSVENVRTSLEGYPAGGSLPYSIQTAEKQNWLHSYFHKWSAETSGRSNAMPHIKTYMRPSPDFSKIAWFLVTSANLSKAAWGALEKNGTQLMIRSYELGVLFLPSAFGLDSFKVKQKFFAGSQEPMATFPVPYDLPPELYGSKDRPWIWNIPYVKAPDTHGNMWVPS
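Recombinant E. coli-expressed Tdp1 (1 nM) preincubated with compound 15 min at RT, then 5'-biotin/3'-phosphotyrosine-FITC DNA substrate (15 nM) added for 5 min. AlphaScreen beads (10 ug/ml) added, 10 min RT; tyrosine-FITC cleavage read as signal loss.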
RECQ1 inh = qHTS Assay for Inhibitors of RecQ-Like Dna Helicase 1 (RECQ1); Potency, µM (highest dose often 57.3 µM), actives largely listed as inhibitors; RECQ1 DNA unwinding, red fluorescence kinetic read; actives 0.54% (n = 240,000); further: nearly all actives have a fitted effect of over 30% in size
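RECQ1T1 50 nM; forked duplex (20 bp + 30-nt ss tails) 200 nM, ATP 2 mM final; pH 8.0, 2 mM MgCl2, 2.5 ug/ml poly(dI-dC); 15 min compound preincubation; discontinuous kinetic read over 2 h at RT.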
APE1 inh = qHTS Assay for Inhibitors of the Human Apurinic/apyrimidinic Endonuclease 1 (APE1). Potency, µM (series often up to 65.8 µM), hits mostly inhibitors. DNA repair nuclease/redox regulator APEX1 (Homo sapiens), P27695. recombinant APE1, TAMRA/BHQ-2 abasic DNA cleavage fluorescence. actives 0.35% (n = 350,000). AID 2517, 2012; further: nearly all actives have a fitted effect of over 55% in size
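Kinetic fluorescence read (525 ex/598 em nm, three reads 60 s apart) of AP-site incision; signal = third minus first read. Enzyme 0.75 nM, dual-labelled THF duplex 50 nM, compound preincubation 15 min RT.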
Hits are given with their value; 0 = inactive; ? = inconclusive; - = no result shown; [ ] = another dose, or the depositor's remark. In the library only some 0.92% were active in any assay of this set; here they are far more common. The call rests on the fitted dose curve; in most records, active means well fitted curve in the direction sought with a large enough effect; inconclusive means small, poorly fitted or top-dose-only effect, or another doubt; inactive means no such curve, though single readings can be large; an effect the other way counts as inactive or inconclusive.

SMILES	FEN1 inhibitor	BLM inh	TDP1 inh	RECQ1 inh	APE1 inh
CN(C)c1ccc(C=c2c3ccccc3n3c2cc(-c2ccccc2)[n+]3C)cc1	8.9µM	-	-	-	-
COc1cc2nc(CCNCc3ccccc3)nc(NC3CCN(C)CC3)c2cc1OC	45µM	-	-	-	-
CCc1ccc(S(=O)(=O)c2nnn3c2nc(NC(C)C)c2cc(Cl)ccc23)cc1	0	0	0	-	-
O=C(NCc1ccc(F)cc1)n1cc(P(=S)(c2ccccc2)c2ccccc2)c2ccccc21	-	-	0	-	-
CC(C)(C)c1ccc(C(=O)Nc2nc3nc(-c4ccccc4)cc(=O)n3[nH]2)cc1	0	0	0	-	-
CC(/C=N/n1c(-c2cc(C)[nH]n2)n[nH]c1=S)=C\c1ccco1	?	0	0	25µM	0
Cn1cccc1-c1cc(C(=O)N/N=C/c2ccccc2Cl)[nH]n1	0	0	0	-	0
CCc1ccc(NC(=O)CS(=O)CC(=O)Nc2ccc(-n3cnnn3)c(C)c2)cc1 (configuration not stated)	0	0	56µM	-	0
CC(C)C(OC(=O)CNC(=O)c1ccccc1)C(=O)Nc1cc(C(F)(F)F)ccc1Cl (configuration not stated)	-	-	0	-	-
CCOC(=O)c1c(NC(=O)c2cc(OCC)c(OCC)c(OCC)c2)sc2c1CCCCC2	0	0	0[12.3 µM]	-	-
CCC1=Nc2cc(C(=O)NCCc3ccccc3)ccc2Sc2ccc(Cl)cc21	0	0	0	-	-
C=C(C)C(=O)Nc1ccc(OC(F)(F)C(F)F)c(NC(=O)C(=C)C)c1	0	0	13µM	0	0
COc1cc2c(NC3CCN(C(C)C)CC3)nc(N3CCCN(C)CC3)nc2cc1OCCCN1CCCC1	22µM	-	-	-	-
Nc1ccc(S(=O)(=O)Nc2nccs2)cc1N=Nc1ccccc1[N+](=O)[O-]	50.1µM	-	-	-	-
COc1cccc(NC(=O)CN(C)C(=O)c2cc(-c3ccco3)nc3ccccc23)c1	0	-	0[0.505 µM]	-	11µM
O=C(NNC(=O)c1ccc(Br)s1)NC1CCCCC1	0	0	56µM	-	0
N#Cc1cnn(-c2nc(SCc3ccccc3)nc3sc4c(c23)CCCC4)c1N	0	0	0	7.9µM	0
Cn1nc(-c2ccccn2)nc2c(=O)n(C)c(=O)nc1-2	0	1µM	0	4.47µM	?
COc1ccc(C2Nc3ccccc3C(=O)N2CCc2ccc(Cl)cc2Cl)cc1COc1ccc(NC(C)=O)cc1 (configuration not stated)	-	-	0	-	-
Cc1oc2c(O)c(O)ccc2c(=O)c1-c1ccccc1	0	0	0	10µM	0
O=C(O)c1ccc(/C=N/NC(=O)c2cc3c(ccc4ccccc43)o2)cc1	?	0	40µM	-	?
NC(=O)c1ccc(-n2nnnc2SCC(=O)Nc2ccccc2)cc1	0	0	-	-	0
O=C(C[C@@H]1C/C=C\C[C@H](NC(=O)OCC2c3ccccc3-c3ccccc32)C(=O)OC[C@@H]2CCCN2C1=O)NCCO	0	-	?	-	9.5µM
O=C(NCCc1ccccc1)c1nccc2ccccc12	0	-	0	-	0
C[N+](C)(C)CC(=O)N/N=C/c1c2ccccc2cc2ccccc12	50.1µM	0	0	-	?
SMILES	FEN1 inhibitor	BLM inh	TDP1 inh	RECQ1 inh	APE1 inh
CC(=O)Oc1ccc(C(=O)COC(=O)CNC(=O)COc2ccccc2C)cc1	0	-	0	-	-
COC(=O)c1c(NC(=O)CCCOc2cccc(C)c2)sc2c1C(C(=O)OC)CC2 (configuration not stated)	71µM	0	0[12.3 µM]	-	-
CC[n+]1c(/C=C/c2ccc(N(C)C)cc2)ccc2ccccc21	50µM	?	0	0	0
CC1(C)Cc2c(C#N)c(N3CCN(C(=O)c4ccccc4)CC3)nc(-c3ccco3)c2CS1	0	28µM	0	0	0
COc1ccc(NC(=O)CN(Cc2ccccc2)S(=O)(=O)c2ccc3nc(C)sc3c2)cc1	0	0	0	-	-
Cc1ccc2c(c1)c(C)cc[n+]2Cc1ccccc1	0	0	0	0	0
CCOC(=O)c1ccccc1NC(=O)N1CCC(N2CCN(Cc3ccccc3)C(=O)C2=O)CC1	0	0	0	-	-
COc1cc2c(NC3CCN(C)CC3)nc(N3CCCN(C)CC3)nc2cc1OCCOCCN(C)C	28µM	-	-	-	-
COc1ccc(C2=Nn3c(nnc3-c3ccccc3Cl)SC2)cc1OC	-	-	-	-	0
CC(C)(C)[C@H]1COC(=O)[C@H](NC(=O)OCC2c3ccccc3-c3ccccc32)C/C=C\C[C@@H](CC(=O)N[C@@H](CO)Cc2ccccc2)C(=O)N1	0	-	0	-	23.8µM
CN(C)CCNc1cc(N2CCN(C)CC2)ncn1	0	-	-	-	-
CCN(CC)c1ccc(NC(=O)c2cc(CN3CCCC3)on2)c(C)c1	0	0	0	-	-
O=C(COC(=O)CCC1CCCC1)Nc1ccccc1Br	0	-	79µM	-	0
Cc1ccccc1CNC(=O)C1CCCN(c2nnc(C)c3c(C)n(-c4ccccc4)nc23)C1 (configuration not stated)	?	0	79.4µM	-	0
COc1ccc(C(=O)c2ccsc2N)cc1	0	0	-	-	0
O=C1C2CC=C(Cl)CC2C(=O)N1CCCCCCN1C(=O)C2CC=C(Cl)CC2C1=O (configuration not stated)	0	?	-	28.2µM	31.6µM
CCOC(=O)c1cc2c(=O)n3cccc(C)c3nc2n(Cc2ccco2)c1=NC(=O)c1ccccc1	0	0	0	0	0
Cc1ccc(S(=O)(=O)N2CCN(Cc3nc4ccc(C)cc4o3)CC2)c(C)c1	0	0	0	-	-
COc1ccc(/C=N\NC(=O)c2ccc([N+](=O)[O-])c(C)c2)cc1COc1ccccc1C(N)=O	79µM	?	0	-	0
COc1ccc(C2Nc3ccccc3C(=O)N2CC(C)(C)C)cc1COc1ccc(NC(C)=O)cc1 (configuration not stated)	-	-	0	-	-
CC(=O)N1CCc2c(sc(NC(=O)C3CC3)c2-c2nc3ccccc3s2)C1	?	0	0	0	?
Cc1ccccc1-c1cncnc1N(C)Cc1ccco1	-	0	22.4µM	0	0
C[n+]1c(/C=C/c2ccc(N)cc2)sc2ccccc21	0	-	-	-	-
CC1CCN(C(=O)c2ccc(S(=O)(=O)NCc3ccco3)cc2)CC1	0	0	89µM	-	0[12.4 µM]
Cn1nc(-c2ccc(Cl)cc2)c2cc(C(=O)NCCCN3CCCC3)sc21	32µM	0	0	0	0
COc1cccc(C2c3c(ncn(-c4cccc(C#N)c4)c3=N)Oc3ccc4ccccc4c32)c1 (configuration not stated)	-	-	0	-	-
COc1ccc(CCn2c(C)nc3c(c(=O)c4ccccc4n3C)c2=O)cc1	50µM	0	0	0	0
O=C1CCCC2=C1C(c1cccs1)Nc1ccc3ncccc3c12 (configuration not stated)	0	0	0	0	0
Cc1nc(-c2ccc(C)c(N3CCN(C(=O)Nc4ccc(Br)cc4)CC3)c2)no1	0	0	0	-	-

Compound activity deposited in PubChem BioAssay by National Center for Advancing Translational Sciences (NCATS).
